# Screening data from PubChem BioAssay.
# D2 ag-1: agonists of human D2 dopamine receptor (beta-arrestin); DiscoveRx PathHunter D2 beta-arrestin, luminescence, 90 min; 100% = 57 uM dopamine signal; activation, % (test concentration not listed); P14416; AID 624465; 0.084% of 360,000 active; in the data active means activation above about 40%
# Target sequence (P14416 whole entry, looked up): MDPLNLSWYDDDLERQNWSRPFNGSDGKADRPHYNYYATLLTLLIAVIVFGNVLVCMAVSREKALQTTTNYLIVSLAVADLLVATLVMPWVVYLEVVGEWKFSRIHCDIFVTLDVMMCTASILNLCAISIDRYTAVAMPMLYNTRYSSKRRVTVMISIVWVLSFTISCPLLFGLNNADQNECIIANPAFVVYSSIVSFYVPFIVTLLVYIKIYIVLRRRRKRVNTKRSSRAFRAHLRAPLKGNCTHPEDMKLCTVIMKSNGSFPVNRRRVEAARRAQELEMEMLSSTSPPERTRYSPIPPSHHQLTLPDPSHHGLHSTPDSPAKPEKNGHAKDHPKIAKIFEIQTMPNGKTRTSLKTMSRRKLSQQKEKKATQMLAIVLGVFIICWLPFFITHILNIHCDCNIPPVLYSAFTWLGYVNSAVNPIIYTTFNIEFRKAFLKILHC
#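 DiscoveRx PathHunter D2 beta-arrestin cells (2,100/well) attached overnight, then compound-stimulated 90 min at 37 C in HBSS/10 mM HEPES/0.1% Tween-20 buffer; beta-galactosidase complementation read by luminescence after 1 h at ambient temperature. Dopamine 57 uM final (EC100) as control.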
# D2 ag-2: agonists of human D2 dopamine receptor | P14416 | HEK293 T-REx D2 cells, calcium flux agonist mode | activation, % at 2 µM | 0.53% of 340,000 active | AID 485358;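 active means activation over 3 SD above normal in the single-dose calcium agonist read, cut at about 30% in these data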
#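 In this primary screen, compounds producing a positive calcium signal within 180 s of addition to tetracycline-induced, force-coupled HEK293 Trex D2 cells are flagged; cells are dye-loaded with a no-wash calcium kit beforehand.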
# D2 antag: antagonizes the human D2 dopamine receptor; HEK293 TREx D2 cells, calcium flux, dopamine EC80; inhibition, % at 10 µM; 2% of 340,000 active; AID 485344; in the data active means inhibition above about 30%; inactive means below that, where a call was filed
#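 Antagonism is scored as inhibition of an EC80 dopamine-evoked calcium signal in a force-coupled, tetracycline-inducible HEK293 T-REx D2 line, with compound present 180 s before agonist.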
# D2 PAM-1: positive allosteric modulators of human D2 dopamine receptor. potentiation, % (no concentration beside the values). 0.23% of 360,000 active. P14416. DiscoveRx D2 beta-arrestin cells, luminescence, 90 min; 100% = 57 uM dopamine signal; in the data active means potentiation above about 50%
#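 D2 cells co-treated with compound plus 50 nM dopamine (EC20) for 90 min at 37 deg C to detect potentiation. Beta-arrestin recruitment was read as enzyme-fragment luminescence after 1 h at ambient temperature. Full response was set by 57 uM dopamine.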
# D2 PAM-2: positive allosteric modulators of human D2 dopamine receptor. P14416. HEK293 T-REx D2, calcium flux, EC20 dopamine potentiation. potentiation, % at 10 µM. 0.34% of 340,000 active;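 active means potentiation over 3 SD above the plate norm, cut at about 30% in these data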
#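 Primary screen. Calcium kinetics in induced HEK293 T-REx D2 cells: compound pre-addition 180 s, EC20 dopamine, 180 s more.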
# A number is an active result; – = inactive; ? = inconclusive; · = no result shown. A selection: hits, their analogues and other compounds. The true share with any hit is near 2.4%.
SMILES,D2 ag-1,D2 ag-2,D2 antag,D2 PAM-1,D2 PAM-2
O=C1Cc2cc(S(=O)(=O)N3CCN(c4ccccc4)CC3)ccc2N1,–,–,–,–,–
CN1CCc2c(n(CC(O)CNCc3ccccc3)c3ccccc23)C1=O (stereo unspecified),–,–,66,–,–
O=C(NCc1ccco1)C1CCCN1C(=O)Nc1cccc(Cl)c1 (stereo unspecified),–,–,56.5,–,–
O=C(CSc1nnc(-c2ccccc2)c(-c2ccccc2)n1)NCc1ccco1,–,–,40,–,–
Clc1ccccc1CN(Cc1ccccc1)C(c1cccs1)c1nnnn1C1CCCC1 (stereo unspecified),–,–,50.0,–,–
Cc1cccc(N2CCN(CCCNC(=O)c3ccc(NC(=O)C4=CSCCO4)cc3)CC2C)c1 (stereo unspecified),–,–,36,–,–
C/C(=N\NC(N)=O)c1cc(Cl)cc(Cl)c1O,–,–,54,–,–
Cc1cc(NC(=O)c2c(F)cccc2Cl)no1,–,–,–,–,31
COc1ccc(CCN2C(=O)c3[nH]nc(-c4ccccc4O)c3C2c2cccc(Cl)c2)cc1 (stereo unspecified),–,–,–,91,–
COCCCNCCCOc1ccc(Cl)cc1Br,–,–,–,–,–
CN(C)c1ccc(/C=C(\C#N)C(=O)c2ccccc2)cc1,–,163,–,–,–
CCc1ccccc1NC(=O)Nc1ccc2c(c1)N(CC)C(=O)c1ccccc1S2,·,–,·,·,–
O=C(CN1C(=O)CC(c2ccc(F)cc2)=Nc2ccccc21)NCc1ccccc1Cl,·,–,·,·,–
C/C(=N\NC(=O)c1ccc(C(=O)N/N=C(\C)c2ccco2)o1)c1ccco1,–,–,–,–,–
COc1ccc(/C(N)=N/OC(=O)c2cccc([N+](=O)[O-])c2C)cc1OC,?,–,–,93,–
COc1cc(NC(=O)CSc2nc(-c3ccc(C(C)C)cc3)no2)cc(OC)c1,·,–,·,·,–
NC(N)=NC(N)=Nc1ccc2ccccc2c1,–,–,32.9,–,–
COC(=O)[C@H]1[C@H]2C[C@H]3c4[nH]c5ccccc5c4CCN3C[C@H]2CC[C@@H]1O,–,–,87,–,–
CCC(C)[C@H](NC(=O)NC1CCN(Cc2ccccc2)CC1)C(=O)OC (stereo partly specified),–,–,56.6,–,–
O=C(O)c1ccc(N/N=C/C2=C(N3CCOCC3)C(=C\c3ccccc3)/CC2)cc1,–,–,–,50.8,–
CC1CN(CN2C(=O)c3ccccc3C2=O)CC(C)O1 (stereo unspecified),–,–,–,–,–
CC(C)CCSc1nc2c(c(=O)[nH]c(=O)n2C)n1CCCc1ccccc1,–,–,35.3,–,–
CC(NC(=O)CN(C)CC(=O)Nc1ccc(F)c(F)c1F)c1ccccc1 (stereo unspecified),–,–,49,–,–
Cc1ccc(-c2cc(C(F)F)nc(NCc3cccs3)n2)cc1,–,–,–,–,–
COc1ccc(OC)c(CNC(=O)Cn2nc(C)c3nn(-c4ccc(Cl)cc4)c(C)c3c2=O)c1,·,–,·,·,–
SMILES,D2 ag-1,D2 ag-2,D2 antag,D2 PAM-1,D2 PAM-2
Cc1cc(OCCN2CCN(S(=O)(=O)c3ccccc3F)CC2)ccc1C(C)C,–,–,–,–,66
C=CCN1C(c2ccc(Br)cc2)=CS/C1=C(\C#N)c1nnc(N2CCOCC2)n1-c1ccccc1,–,·,·,–,·
CCN1C(=O)c2cccc3c(S(=O)(=O)N4CCC(C)CC4)ccc1c23,–,–,37,–,–
O=C(NC1CCN(S(=O)(=O)c2ccccc2C(F)(F)F)CC1)c1ccco1,–,–,30,–,–
COc1ccc2c(c1)c1nc3ccccc3nc1n2CCn1c(=O)oc2ccccc21,–,–,34,–,–
CCCCCCc1cc2cc(S(=O)(=O)c3ccc(F)cc3)c(=O)oc2cc1O,–,–,–,–,–
O=S(=O)(Nn1cnnc1)c1ccccc1Cl,–,–,30,–,–
COc1ccc(C(=O)NC(=S)Nc2ccc(N3CCCC3)cc2)cc1,–,·,·,–,·
Cc1cc(=O)n2c(C(=O)Nc3ccc(Br)cc3)c(C(=O)Nc3ccccc3)sc2n1,·,–,·,·,–
CC1=C/C(=N\OS(=O)(=O)c2ccccc2)C(C(C)C)=CC1=O,49.0,–,–,114.3,–
CCN(c1ccccc1)S(=O)(=O)c1cc(C(=O)OC2CCOC2=O)ccc1C (stereo unspecified),–,–,–,–,31.0
COc1ccc([N+](=O)[O-])cc1/C=N/NC(=O)/C(=C\c1cccs1)NC(=O)c1ccccc1,–,–,43,–,–
Cc1ccc(C(=O)NCCN2CCCC2)cc1,–,–,–,–,–
Cc1cc(C)cc(NC(=O)C2CCN(c3cc(C)nc4c(-c5ccc(Cl)cc5)c(C)nn34)CC2)c1,·,–,·,·,–
CC1CCCCC1NC(=O)CCNS(=O)(=O)c1cc(Br)cnc1N (stereo unspecified),–,–,33,–,–
COC(=O)c1cc(CN2CCN(c3ccccc3C)CC2)ccc1O,–,–,57.9,–,–
CC1CN(CCCCN2C(=O)c3ccccc3C2=O)CC(C)O1 (stereo unspecified),–,–,40,–,–
CC(CCN1CCOCC1)c1ccccc1 (stereo unspecified),–,–,–,–,–
COc1cc(F)ccc1CN1CCC(C(=O)Nc2ccc(Oc3ccccc3)nc2)CC1,–,–,40,–,–
O=C(Nc1ccccc1Cl)c1cc[n+](Cc2ccc([N+](=O)[O-])cc2)cc1,–,–,–,–,–
O=C(c1ccc(Cl)cc1)C1CCN(Cc2ccccc2)CC1,–,–,81,–,–
CC12CCC(C(=O)N3CCN(c4ccccc4)CC3)(CC1=O)C2(C)C (stereo unspecified),–,–,–,–,–
O=C(CSc1ncc(-c2ccccc2)[nH]1)Nc1cccc(Br)c1,·,·,·,·,–
CCOc1ccc(NC(=O)[C@@H](NC(=O)c2ccco2)C(C)C)cc1,–,–,39,–,–
CCCS(=O)(=O)NC(=O)C1(C)CCCN(C(=O)COc2ccc(Cl)cc2Cl)C1 (stereo unspecified),–,·,·,–,·
SMILES,D2 ag-1,D2 ag-2,D2 antag,D2 PAM-1,D2 PAM-2
CCCNC(=O)CC(NS(=O)(=O)c1ccc(OC)cc1)c1ccco1 (stereo unspecified),–,–,–,–,34.9
C#CCN(C)Cc1ccccc1,–,–,32,–,–
COc1cc(NC(=O)CCC(=O)Nc2ccc3nc(N4CCOCC4)cc(C)c3c2)cc(OC)c1OC,–,–,31,–,–
COc1ccc(-c2cc(C(F)(F)F)nc(SCC(=O)NC(C)c3ccccc3)n2)cc1 (stereo unspecified),·,–,·,·,–
CCCCNc1c(-c2ccc(OC)c(SC3CCCCC3)c2)nc2ccc(C)cn12,48,·,·,–,·
Cc1ccc(-c2cc(C(=O)NC3CCCC3)no2)cc1,–,–,–,–,–
CCN(C(=O)CSc1nc2ccccc2n1CC(=O)N1CCCC(C)C1)c1ccccc1 (stereo unspecified),·,–,·,·,–
Cc1ccc(NS(=O)(=O)c2ccc(-c3cc(C)no3)cc2)c(Br)c1,·,–,·,·,–
O=C(CSc1ncc2c(n1)-c1ccccc1N(Cc1ccc(F)cc1)S2(=O)=O)c1ccc(Cl)cc1,·,–,·,·,–
